This is a sample that favours compounds with a hit; in the whole collection about 21% have one here.
TDP1 cell noCPT: qHTS for Inhibitors of human tyrosyl-DNA phosphodiesterase 1 (TDP1): qHTS in cells in absence of CPT; DT40 Tdp1-/- hTDP1 cells, no CPT, ATP luminescence, 48 h; AID 686978, 2013; Potency, µM (highest dose often 46.2 µM), usual class: inhibitors; actives 15% (n = 420,000); note: nearly all actives have a fitted effect of over 55% in size
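DT40 Tdp1-/-;hTDP1 cells, no CPT (DMSO vehicle only), 400 cells/well; compounds pin-transferred; ≥48 hr, 37 °C; CellTiter-Glo 30 min RT dark, luminescence read.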
IL-1B inflam inh: inflammasome signaling inhibition, IL-1 beta readout. THP-1 LPS/ATP IL-1B secretion, AlphaLISA, 16 h; hits give low values. activity change, % at 57.5 µM. actives 4.7% (n = 360,000). AID 743279; in the data active = activity change below about -50%; inconclusive = mostly about -30% to -49%
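Secreted IL-1B measured by AlphaLISA bead assay after 16 h compound exposure of THP-1 cells; compounds (final up to 57.5 uM) added 1 h before LPS (250 ng/mL) and ATP (1.25 mM) stimulation; lower signal means less secretion.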
VP16 counter: inhibits Gal4-VP16 luciferase reporter, ROR gamma counter-screen | Drosophila S2 Gal4-VP16 UAS-luciferase, luminescence, 20 h | Potency, µM (titrated, usually from 53.6 µM), actives largely listed as inhibitors | actives 3.5% (n = 310,000) | AID 2546;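 note: Gal4-VP16 expression switched on by copper sulfate through the metallothionein promoter; nearly all actives have a fitted effect of over 50% in size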
TDP1 cell CPT: growth inhibition of DT40 Tdp1-/-;hTDP1 cells with camptothecin (screen for TDP1 inhibitors). chicken DT40 Tdp1-/-;hTDP1 cells + 20 nM CPT, ATP luminescence, 48 h. AID 686979. Potency, µM (series often up to 46.2 µM), most hits filed as inhibitors. actives 12% (n = 420,000); note: nearly all actives have a fitted effect of over 55% in size
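Chicken DT40 Tdp1-/- cells stably complemented with human TDP1 were seeded at 400 cells/well in medium containing 20 nM camptothecin, exposed to pin-transferred compounds, and grown at 37 °C for at least 48 hr. Viability was read as ATP luminescence.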
RORg inh: blocks mouse ROR gamma transcriptional activity | Drosophila S2 Gal4-RORgamma UAS-luciferase reporter, 20 h | Potency, µM (highest dose often 53.6 µM), hits mostly inhibitors | actives 5.4% (n = 310,000) | AID 2551; note: nearly all actives have a fitted effect of over 60% in size
Target sequence (P51450 whole entry, looked up, the tested form may be a part): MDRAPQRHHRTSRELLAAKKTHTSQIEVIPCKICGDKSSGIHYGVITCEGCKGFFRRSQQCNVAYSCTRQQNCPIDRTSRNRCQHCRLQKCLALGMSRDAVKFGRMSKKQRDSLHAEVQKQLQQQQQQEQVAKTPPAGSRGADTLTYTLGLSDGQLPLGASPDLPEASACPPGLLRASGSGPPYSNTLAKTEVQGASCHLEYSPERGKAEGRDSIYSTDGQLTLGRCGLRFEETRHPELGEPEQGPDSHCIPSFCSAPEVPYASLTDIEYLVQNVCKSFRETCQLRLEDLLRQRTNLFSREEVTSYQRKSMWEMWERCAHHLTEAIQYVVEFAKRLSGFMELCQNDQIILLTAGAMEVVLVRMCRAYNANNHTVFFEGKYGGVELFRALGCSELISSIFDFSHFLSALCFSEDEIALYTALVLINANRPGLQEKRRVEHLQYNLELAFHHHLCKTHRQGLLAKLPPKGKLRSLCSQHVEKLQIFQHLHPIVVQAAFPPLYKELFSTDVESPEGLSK
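Stably transfected Drosophila Schneider cells are the test system, with ROR gamma fused to Gal4 and luciferase under UAS control; luminescence is read after 20 hr of 700 uM copper sulfate induction at ambient temperature.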
ELG1 repair inh: ELG1-dependent DNA repair inhibition | HEK293T ELG1-luciferase reporter, luminescence, 16 h; DNA damage induced by 5-fluorouridine | Potency, µM (top dose mostly 46.1 µM), usual class: inhibitors | actives 2.3% (n = 330,000) | AID 504467; note: nearly all actives have a fitted effect of over 55% in size
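DMSO vehicle served as the neutral condition. Each well held 2,000 cells given 5-fluorouridine plus compound; after 16 hr at 37 °C/5% CO2, ONE-Glo was added and luciferase measured 30 min later.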
Hits are given with their value; 0 = inactive; ? = inconclusive; - = no result shown; [ ] = dose if it differs, or a comment. Unless noted, calls come from the whole dose curve; as a rule, active = well fitted curve in the direction sought with a large enough effect; inconclusive = small, poorly fitted or top-dose-only effect, or another doubt; inactive = no such curve, though single readings can be large; an effect the other way counts as inactive or inconclusive.

SMILES | TDP1 cell noCPT | IL-1B inflam inh | VP16 counter | TDP1 cell CPT | RORg inh | ELG1 repair inh
COCCCNc1ncnc2onc(-c3ccc(F)cc3)c12 | ? | - | - | 0 | - | -
Cc1oc(-c2ccccc2NC(=O)c2ccccc2)nc1CNC(=O)C1CC(=O)OC12CCCCC2 (configuration not stated) | 0 | - | - | 0[9.04 µM] | - | -
Cc1cccc(NC(=S)N/N=C(\c2ccccc2)C(C)C)c1 | 5.8µM | 0 | ? | ? | 4.5µM | 0
COc1ccccc1C(=O)NNC(=O)c1nn(Cc2ccccc2)c(=O)c2ccccc12 | ? | 0 | ? | 21µM | 6.3µM | ?
Cc1ccc(S(=O)(=O)NC(=O)NC2CCCCCCC2)cc1 | 0 | - | 0 | 0 | 0 | -
CC(=O)c1sc2nc(-c3ccccc3)cc(C)c2c1N | ? | 0 | 0 | 0 | 0 | 0
Cc1cc(OCC(=O)OCC(=O)N(C)c2c(N)n(Cc3ccccc3)c(=O)[nH]c2=O)ccc1Cl | 0 | 0 | - | 0 | - | 0
COc1cccc(NC(=O)CN(C)C(=O)c2ccc(S(=O)(=O)Nc3ccccc3F)cc2)c1 | 0 | 0 | - | 0 | - | 0
COC(=O)[C@@]12CCCN1[C@H](c1ccc(-c3cccc(Cl)c3)c(OC)c1)[C@H]1C(=O)N(C)C(=O)[C@H]12 | 16.4µM | 0 | - | 14.6µM | - | ?
CCC(Sc1nc2cc3c(cc2c(=O)n1CCCC(=O)NCc1ccc2c(c1)OCO2)OCO3)C(=O)NCCCOC (configuration not stated) | 0 | - | - | 0 | - | -
COC(=O)NCC(c1cccnc1)N1CCN(c2ccc(F)cc2)CC1 (configuration not stated) | 0 | - | - | 0 | - | -
C/C(=N/NC(=O)c1ccc(Cl)s1)c1cccnc1 | 0 | 0 | ? | 0 | 13µM | 0
CCOC(=O)C1=C(C)NC(=O)NC1c1cc2c(cc1Br)OCO2 (configuration not stated) | 0 | 0 | 0 | 0 | 0 | 0
CC(=O)OC[C@@H]1O[C@@H](O/N=C2/C[C@@H](O)[C@@H](O)[C@@H]3[C@@H]4C(=O)N(C5CCCCC5)C(=O)[C@H]4CC[C@@H]23)[C@H](OC(C)=O)[C@H](OC(C)=O)[C@@H]1OC(C)=O | - | - | 0[10 µM] | - | 0[10 µM] | -
COC(=O)C1=C(C)N(Cc2ccccc2)[C@]23O[C@](C(=O)OC)(C(=O)N2C1c1ccccc1)C1C(=O)N(C)C(=O)C13 (some centres not stated) | - | - | 0[10 µM] | - | 0[10 µM] | -
Cc1ccc(CN2CCC(NC(=O)c3ccccc3)CC2)cc1 | 18µM | 0 | 0 | ? | 0 | 0
CCOc1ccc(C(=O)NCc2nc3cccnc3n2Cc2cccc(OC)c2)cc1 | 0 | - | - | 0 | - | -
CCc1ccc(NC(=O)Cn2nc(SC)c(S(=O)(=O)c3ccc(OC)cc3)c2N)cc1 | 0 | - | - | 0 | - | -
CS(=O)(=O)c1ccc2nc(NC(=O)CCS(=O)(=O)c3ccccc3)sc2c1 | 5.2µM | -93 | ? | 5.2µM | 18µM | 0
O=[N+]([O-])/C=C/c1cc2ccccc2[nH]1 | 18µM | 0 | ? | 21µM | 10µM | 0
CCC(=O)NCc1nc2ccccc2n1Cc1ccccc1F | 0 | 0 | 0 | ? | 0 | 0
COc1cc2[nH]cc(C(=O)NCc3ccccc3)c(=O)c2cc1OC | 26µM | 0 | 0 | ? | 0 | 0
COc1cccc(NC(=O)CN2C(=O)CSc3ccc(S(=O)(=O)N4CCC(C)CC4)cc32)c1 | ? | -89 | 0 | ? | ? | ?
COc1ccc(NC(=O)N2CCN3CCCCC3C2)cc1OC (configuration not stated) | 0 | - | - | 0 | - | -
Cc1cc(C)nc(/N=C(\N)N(Cc2ccccc2)Cc2ccccc2)n1 | ? | -72 | 0 | ? | 11µM | 0
SMILES | TDP1 cell noCPT | IL-1B inflam inh | VP16 counter | TDP1 cell CPT | RORg inh | ELG1 repair inh
COc1cccc(-c2ccc(NC(=O)C3CCCN(Cc4cnc(N(C)C)s4)C3)cc2)c1 (configuration not stated) | 23µM | 0 | 0 | 18µM | 0 | 0
Cc1cccc(OCCCCNCc2ccccc2)c1 | ? | -72 | 0[10 µM] | 0 | 0 | 0
O=C1NC(Cc2ccccc2)c2nc3ccc(F)cc3c(=O)n2-c2ncccc21 (configuration not stated) | 21µM | 0 | - | ? | - | -
COc1ccccc1NC(=O)NC1CC(=O)N(c2ccc3c(c2)OCCO3)C1 (configuration not stated) | ? | 0 | - | 0 | - | 0
COc1ccc(CNC(=O)c2cc3c(=O)n(Cc4cccs4)ccc3nc2C)cc1 | 0 | - | - | ? | - | -
C/C(=N/NC(=O)c1ccc(C)s1)c1cccnc1 | 0 | 0 | 0 | 0 | 0 | ?
O=[N+]([O-])c1cccc(-c2ccc(SCc3ccccn3)nn2)c1 | 25.9µM | ? | ? | ? | ? | ?
O=Cc1cn(CC(=O)N2CCCc3ccccc32)c2ccccc12 | 5.8µM | 0 | 0 | 5.8µM | 0 | ?
CC(NC(=O)CN1C(=O)NC2(CCCCCC2)C1=O)c1ccccc1Cl (configuration not stated) | 0 | 0 | - | 0 | - | ?
C=CCNC(=S)N(CC)c1cccc2ccccc12 | ? | 0 | ? | 0 | 7.1µM | 0
COc1ccc(NC(=O)Cn2cc(S(=O)(=O)N3CCN(c4ccccc4F)CC3)c3ccccc3c2=O)cc1Cl | 0 | - | - | 0 | - | -
O=C(NCc1ccco1)c1cccc(-c2ccc3nccn3c2)c1 | ? | 0 | - | ? | - | -
Cc1ccc(C)c(CN2C(=O)c3ccccc3S(=O)c3ccc(C(=O)N(C)Cc4ccccc4)cc32)c1 (configuration not stated) | ? | - | - | 18.4µM | - | -
COC(=O)C[C@@H]1C=C[C@@H](NS(=O)(=O)c2ccc(OC)cc2)[C@@H](CO)O1 | 0 | 0 | - | 0 | - | -
COc1ccc(C(=O)OC2CC3CC[C@H](C2)N3C(C)=O)cc1OC (some centres not stated) | 0[9.04 µM] | - | 0 | 0[9.04 µM] | 0 | -
Cc1ccc(NS(=O)(=O)c2ccc(-c3coc(C)n3)cc2)c(Br)c1 | 0 | 0 | 0 | 0 | ? | 0
COCCNc1ncnc2c1cnn2Cc1ccccc1Cl | 18µM | 0 | 0 | ? | 0 | 0
COc1cccc(/C=N/NC(=O)c2ccc(-c3ccccc3)cc2)c1O | 4.61µM | 0 | 3.16µM | 5.17µM | 0.708µM | ?
CN(C)C(=O)c1ccc(-c2nc(-n3ccnc3)c3ccccc3n2)cc1 | ? | - | 0 | ? | ? | -
O=C(COc1ccc(Br)cc1CNCCCN1CCOCC1)Nc1ccccc1 | 20.6µM | -70.2 | 0 | 16.4µM | 0 | 0
CCCC(=O)NC(c1ccc(N(C)C)cc1)c1ccc2cccnc2c1O (configuration not stated) | 0.92µM | 0 | 2.82µM | 0.651µM | 2.51µM | ?
O=C(Nc1nc2cc3c(cc2s1)OCCO3)c1ccc([N+](=O)[O-])o1 | 10µM | -86 | ? | 8.2µM | 0 | ?
Cc1ccnc(N2CCN(C(=O)CSc3nc4ccccc4nc3N3CCC(C)CC3)CC2)c1 | ? | 0 | 0 | ? | 0 | 21µM
S=c1[nH]nc(COc2ccc(Cl)cc2Cl)n1-c1ccccc1 | 0 | 0 | 3.55µM | 0 | 0[1.91 µM] | 0
Cc1c(C(=O)NN2CCOCC2)oc2ccccc12 | 0 | 0 | 0 | 0 | 0 | 0

High-throughput results (PubChem)
